These entries were drawn from the full list.
aSyn UTR act: Activators via SNCA 5'UTR binding, MLPCN. alpha-synuclein 5'UTR reporter, activators screen. activity score, % (tested at 7.5 µM), hits read low. 300,000 tested, 7.1% active; in the data active = activity score below about -60%
Numbers stand for hits.

Results for CCC(=O)N(CC)c1nc(-c2ccc(OC)cc2)cs1 ?
aSyn UTR act: -161

How did O=C(Cn1nnc2ccccc2c1=O)NC1CCCCC1 do in these assays?
aSyn UTR act: -68

How did COc1cccc2sc(Nc3nc(-c4ccncc4)cs3)nc12 do in these assays?
aSyn UTR act: inactive

How did C=CCOc1c(OC)cc(/C=N/Nc2cccc(C(=O)O)c2)c(Br)c1Br do in these assays?
aSyn UTR act: -177

Results for COC(=O)CCC(=O)Nc1nc(-c2ccccc2)cs1 ?
aSyn UTR act: -65

Results for Cc1cc(/C=C(/C#N)C(=O)Nc2ccccc2)c(C)n1-c1cccnc1 ?
aSyn UTR act: -160

What do the screens show for `Cc1ccc(Nc2nc(-c3sc(N)nc3C)cs2)cc1`?
aSyn UTR act: -134

What do the screens show for `C/C(=N/Nc1ccnc2cc(Cl)ccc12)c1ccc(N)cc1`?
aSyn UTR act: -177

Results for CCc1nc2ccc(C(=O)NC3CCC(C)CC3)cc2nc1CC (stereo unspecified) ?
aSyn UTR act: -86

How did CC(=O)Nc1ccc(/C=C/c2nc3ccccc3o2)cc1 do in these assays?
aSyn UTR act: -128

How did O=C(Nc1cccnc1Cl)c1cc(-c2ccco2)on1 do in these assays?
aSyn UTR act: -80

How did CC(=O)N(Cc1ccco1)c1nc(C(=O)Nc2ccc(Cl)cc2)c(C)s1 do in these assays?
aSyn UTR act: -104.8

What do the screens show for `CCN(C(=O)c1cc2c(=O)[nH]c3ccc(C)cc3c2s1)c1cccc(C)c1`?
aSyn UTR act: -217.3

How did COc1ccc(C)c2sc(NC(=O)C3=COCCO3)nc12 do in these assays?
aSyn UTR act: -76.6

What do the screens show for `COc1ccc(C(=O)c2c(C(F)(F)F)oc3c2C(=O)c2ccccc2C3=O)cc1OC`?
aSyn UTR act: inactive

What do the screens show for `Cc1cccc(C(=O)NCCc2ccccc2)c1`?
aSyn UTR act: -111.6

How did COc1ccc2cc(CCC(C)=O)ccc2c1 do in these assays?
aSyn UTR act: -126.2

How did O=C(Nc1ccc(Br)cc1)c1cnccn1 do in these assays?
aSyn UTR act: -94

Results for CCN(CC)S(=O)(=O)c1ccc2nc(NC(=O)c3cccs3)sc2c1 ?
aSyn UTR act: -104

What do the screens show for `Cc1cc(NC(=O)CSc2cn(CCNC(=O)c3ccc(Cl)cc3)c3ccccc23)no1`?
aSyn UTR act: -90

Results for CCc1ccc(NC(=O)[C@H](C)NC(=O)C2CCN(C(=O)[C@@H](N)C(C)C)CC2)cc1 ?
aSyn UTR act: -110.4

Results for Cc1ccc(S(=O)(=O)Oc2ccc(C)cc2/C=N/N=C2\NC(=O)C(C)S2)cc1 (stereo unspecified) ?
aSyn UTR act: -66

What do the screens show for `NC(=O)c1sc2nc(-c3cccnc3)ccc2c1N`?
aSyn UTR act: -102

How did C=CCOc1ccc(NC(=O)C(=O)NCCCn2ccnc2)cc1 do in these assays?
aSyn UTR act: inactive

How did CC(C)C(NC(=O)OCc1ccccc1)C(=O)OCC(=O)N1CCCCC1 (stereo unspecified) do in these assays?
aSyn UTR act: -132.0

What do the screens show for `CC1CCCN(C(=O)CSc2cnc3ccccc3n2)C1` (stereo unspecified)?
aSyn UTR act: -154.4

Results for COc1ccc(Nc2nc(N)c([N+](=O)[O-])c(NC3CCCCC3)n2)cc1 ?
aSyn UTR act: inactive

What do the screens show for `CCOc1ccc(N/C=C/C(=O)c2ccc(OC)cc2)c([N+](=O)[O-])c1`?
aSyn UTR act: -118

What do the screens show for `CC(=O)c1c(C)[nH]c(C2=NNC(=NC(C)(C)C)SC2)c1C`?
aSyn UTR act: -96.9

What do the screens show for `CN1C(=O)NC(c2cccc(O)c2)C(C(=O)c2cccs2)C1(O)C(F)(F)F` (stereo unspecified)?
aSyn UTR act: -139

What do the screens show for `COc1ccccc1C(=O)NNC(=S)NC(=O)c1cc(OC)c(OC)c(OC)c1`?
aSyn UTR act: inactive

Results for CC(C)(C)c1ccc(C(=O)Nc2ccccc2Cl)cc1 ?
aSyn UTR act: -88

Results for CS(=O)(=O)N1N=C(c2ccc(Br)cc2)CC1c1ccc2c(c1)OCO2 (stereo unspecified) ?
aSyn UTR act: -322

Results for CCOC(=O)c1cccc(NC(=O)c2cc3ccccc3o2)c1 ?
aSyn UTR act: -110.3

What do the screens show for `CC(C)(C)NC(=S)NCCc1ccccc1`?
aSyn UTR act: -192.5

Results for CCOC(=O)c1ccc(NC(=O)c2cccc(S(=O)(=O)N3c4ccccc4CC3C)c2)s1 (stereo unspecified) ?
aSyn UTR act: inactive

Results for CCOC(=O)c1c(C)[nH]c(N=Nc2cccc(C)c2)c1C ?
aSyn UTR act: -211

How did O=[N+]([O-])c1nn(-c2ccc3c(c2)OCCO3)n(O)c1=NCc1ccccc1Cl do in these assays?
aSyn UTR act: -95

How did Cc1ccc(/C=C/C(=O)N2CCc3ccccc32)o1 do in these assays?
aSyn UTR act: -204

Results for Cc1cc(NC(=O)/C=C/c2ccccc2Cl)no1 ?
aSyn UTR act: -249

How did O=C1CCC/C(=N/NC(=O)c2sc3ccccc3c2Cl)C1 do in these assays?
aSyn UTR act: -90

What do the screens show for `CCn1ccc(C(=O)Nc2ccccc2Cl)n1`?
aSyn UTR act: -96.1

How did CN(C)CC(C(=O)c1ccccc1)c1ccccc1 (stereo unspecified) do in these assays?
aSyn UTR act: -171

What do the screens show for `O=C(N/N=C/C(Br)=C\c1ccccc1)c1ccc2nc[nH]c2c1`?
aSyn UTR act: -90.4

What do the screens show for `COC(=O)C1C(O)=C(C=Nc2ccc3ccccc3c2)C(=O)CC1(C)C` (stereo unspecified)?
aSyn UTR act: -74.8

Results for Oc1ccc(NCc2ccc(OCc3ccccc3)cc2)cc1 ?
aSyn UTR act: -100

How did Cn1ncc2c(Nc3ccc4ccccc4c3)ncnc21 do in these assays?
aSyn UTR act: -164

How did Cc1cc(/C=C(\C#N)C(=O)NCc2ccco2)c(C)[nH]1 do in these assays?
aSyn UTR act: -64.2

Results for Cc1ccc2c(c1)C(O)(CC(=O)/C=C/C=C/c1ccccc1)C(=O)N2 (stereo unspecified) ?
aSyn UTR act: -112

How did COc1cccc2c1C(=O)c1c(O)c3c(c(O)c1C2=O)C[C@](O)(C(C)=O)C[C@H]3O[C@@H]1C[C@@H](N)[C@@H](O)[C@@H](C)O1 do in these assays?
aSyn UTR act: inactive

What do the screens show for `CC(=O)c1cc(C#N)c(SCc2ccccc2)nc1C`?
aSyn UTR act: -84.6

Results for C/C(=N\Nc1nc2ccccc2[nH]1)c1ccc(C)o1 ?
aSyn UTR act: -237

Results for N/C(=N\OC(=O)c1cccc2ccccc12)c1ccccn1 ?
aSyn UTR act: inactive

How did O=[N+]([O-])c1cccnc1Sc1ccc(Br)cc1 do in these assays?
aSyn UTR act: inactive

Results for COc1ccc(-c2cc(-c3cc(OC)ccc3O)[nH]n2)cc1 ?
aSyn UTR act: -199.2

Results for COc1ccccc1NC(=O)c1c[nH]c2ccccc12 ?
aSyn UTR act: -78

What do the screens show for `CN(C)c1ccc(N=Cc2nc(-c3ccccc3)oc2OC(=O)c2cccc(Cl)c2)cc1`?
aSyn UTR act: -145.6

What do the screens show for `OC1CCN(Cc2ccc(OCc3ccccc3)cc2)CC1`?
aSyn UTR act: -69.7

Results for O=C(CC1CCCC1)Nc1ccc(Br)cc1 ?
aSyn UTR act: -138

Results for Clc1ccc(-n2ncc3c(N4CCCCCC4)ncnc32)cc1 ?
aSyn UTR act: inactive

Results for OC(COc1ccc2cc(Br)ccc2c1)CN1CCCC1 (stereo unspecified) ?
aSyn UTR act: -97

Results for Cn1c(COc2ccccc2)nc2ccccc21 ?
aSyn UTR act: -99

Results for COc1ccc(C(=O)Nc2ccc3ccccc3n2)cc1OC ?
aSyn UTR act: -139.3

How did Cc1cccc(NC(=O)Nc2ccc3c(c2)CCC3)c1 do in these assays?
aSyn UTR act: -116

What do the screens show for `O=C(CSCCO)Nc1ccc(C2CCCCC2)cc1`?
aSyn UTR act: -127

Compound activity (PubChem BioAssay)
